Laboratory results published in PubChem BioAssay AID1321 (The Scripps Research Institute Molecular Screening Center, 2008).
In all, about 220,000 compounds went through this assay and about 2,600 (1.2%) were called active.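 The calls were made as follows: active = activation above the mean of all tested compounds plus 3 SD, set per screening run (cut at about 8.8% in these data); inactive = the rest.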 The entries come from a sample that favours actives as a whole.

What follows are compounds tested against Wee1-like protein kinase (Homo sapiens) (UniProt P30291) (assay: Wee1 degradation inhibitors, primary screen, cell-based, HeLa, Wee1K328M-luciferase, luminescence (AID 1321;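 also: cells exposed to compound for 20 h before luminescence read; 0% = DMSO alone and 100% = MG132 at 30 µM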)). Conditions: HeLa Luc-Wee1K328M stability, at 5 µM, stronger effect = higher value, 100% = proteasome inhibitor MG132 effect.

SMILES | reporter increase
CCC(C)Cn1c(O)cc2nn(-c3nc4ccccc4s3)c(=O)c-2c1C (stereo not drawn) | -4.96% (inactive)
C=CCn1c(-c2ccc3[nH]c(C)c(C)c3c2)n[nH]c1=S | -4.16% (inactive)
O=C(Nc1cccc2ncccc12)C(Cl)(Cl)Cl | 9.1% (active)
COc1ccc2oc(=O)c(C(=O)N3CCN(c4ccccc4F)CC3)cc2c1 | -2.32% (inactive)
Cc1ccc(-c2c[n+](=O)c3c(n2[O-])CCC3)cc1 | -1.07% (inactive)
CC(OC(=O)c1ccc(NS(=O)(=O)c2ccc3[nH]c(=O)[nH]c3c2)cc1)C(=O)Nc1cccc(Cl)c1Cl (stereo not drawn) | 24.1% (active)
FC(F)(F)Oc1ccc(-c2cn3cccnc3n2)cc1 | -1.79% (inactive)
CCCCC(CC)CNC(=O)CCCCn1c(=O)[nH]c2ccsc2c1=O (stereo not drawn) | 20% (active)
Cc1ccc(Nc2nc(N)nc(CN3CCN(Cc4ccccc4)CC3)n2)cc1Cl | 4.72% (inactive)
COc1ccccc1NC(=O)C1=C(C)NC(=O)NC1c1ccc(C)s1 (stereo not drawn) | 9.03% (active)
O=C(CCS(=O)(=O)c1ccccc1Cl)Nc1ccc(S(=O)(=O)Nc2ncccn2)cc1 | -2.3% (inactive)
COC(=O)CC1=NN(c2nc(C)cc(C)n2)C(=O)C1 | 15.3% (active)
N#C/C(=C/c1ccc(-c2ccccc2[N+](=O)[O-])o1)C(=O)NCCN1CCCCC1 | -2.23% (inactive)
O=C(Nc1cccc2ncccc12)c1ccc(-c2ccc(Cl)cc2Cl)o1 | 7.64% (inactive)
OCCNc1nc2ccccc2n1-c1ncnc2sc3c(c12)CCC3 | 13.6% (active)
CCCC1=Nc2cc(C(=O)NCc3ccco3)ccc2Sc2ccccc21 | 11.6% (active)
CN1CCN(C(=O)CCc2nc(-c3ccc(Cl)cc3)no2)CC1 | 2.75% (inactive)
Cc1ccc(-c2nc(SCC(=O)Nc3ccccc3OC(F)F)c3c(C)c(C(=O)O)sc3n2)cc1 | -1.68% (inactive)
Cc1ccc(NC(=O)CS(=O)CC(=O)N(c2ccccc2)C(C)C(=O)NC2CCCC2)cc1 (stereo not drawn) | 10.2% (active)
Cc1ccc2nc3n(c(=O)c2c1)CCC3 | 12.8% (active)
COCCOC(=O)c1c(C)oc2cc(Br)c(OCC(N)=O)cc12 | 10.5% (active)
COc1ccccc1OCc1nc2ccccc2s1 | 10.1% (active)
O=C(c1ccco1)N(Cc1nc2ccccc2c(=O)[nH]1)C1CCCC1 | -0.38% (inactive)
CCCCCC(=O)Nc1ccc2oc(-c3ccncc3)nc2c1 | -0.09% (inactive)
Cc1coc2cc3oc(=O)c(CCC(=O)O)c(C)c3cc12 | 5.73% (inactive)

SMILES | reporter increase
Cc1cccc(NC(=O)/C=C/c2ccc3c(c2)OCO3)n1 | 9.34% (active)
CN(C)CCCCCN(C)Cc1cc2ccccc2o1 | 9.64% (active)
O=C(Cc1cc(=O)[nH][nH]1)N/N=C/c1ccccc1[N+](=O)[O-] | -4.24% (inactive)
O=C(Nc1ccccc1)Nc1ccc(C(F)(F)F)cn1 | 0.31% (inactive)
Fc1ccc(COc2cccc(-c3n[nH]c(=S)o3)c2)cc1 | -0.05% (inactive)
CCCCN(CCCC)CC(O)Cn1c2ccccc2c(=O)c2ccccc21 (stereo not drawn) | 0.32% (inactive)
COc1ccc(-c2noc(-c3ccc(C)cc3)n2)cc1 | -0.18% (inactive)
CN(C)S(=O)(=O)c1cccc(-c2nn(-c3ccccc3)cc2/C=C2\SC(=S)N(CC(=O)O)C2=O)c1 | -2.5% (inactive)
O=C(O)Cc1csc(NC(=O)CSc2nnnn2-c2ccc(O)cc2)n1 | -2.13% (inactive)
CN(C)C(=O)c1nc2ccc(Cl)cn2c1CNCc1cccc(OC(F)(F)F)c1 | 0.21% (inactive)
O=C(NNc1ccccn1)c1ccc(Cl)nc1 | -1.7% (inactive)
CCOC(=O)C1=C(c2ccccc2)NC(=S)NC1c1ccc(Cl)cc1 (stereo not drawn) | 3.7% (inactive)
NS(=O)(=O)c1ccc(NC2=CC(c3ccc(F)cc3)N(c3ccc(S(N)(=O)=O)cc3)C2=O)cc1 (stereo not drawn) | 0.72% (inactive)
Cc1cc(Nc2ccc(N3CCOCC3)cc2)c2cccc(C)c2n1 | 1.6% (inactive)
CC(=O)Nc1ccc(/C=C/C(=O)c2ccccc2)cc1 | 1.71% (inactive)
O=C(N/N=C/c1coc2ccccc2c1=O)c1cc2ccccc2o1 | 2.23% (inactive)
O=C(Nc1cccnc1)c1cc([N+](=O)[O-])ccc1Cl | -1.81% (inactive)
COc1ccc(C(=O)NCC(=O)N/N=C/c2ccc([N+](=O)[O-])o2)cc1OC | -1.47% (inactive)
CC(C)NS(=O)(=O)c1ccc(NC(=O)C2CCCCC2)cc1 | -3.05% (inactive)
Cc1ccc(C(=O)OC(C)CN2CCOCC2)cc1 (stereo not drawn) | 2.34% (inactive)
COc1ccc(CCNC(=O)C(=O)Nc2ccc3nc4n(c(=O)c3c2)CCCCC4)cc1OC | 1.04% (inactive)
O=S(=O)(NCc1ccccn1)c1ccc(F)cc1 | -3.61% (inactive)
COc1ccc(N=Nc2ccc(O)c(P(=O)(c3ccccc3)c3ccccc3)c2)cc1 | 2.24% (inactive)
COc1ccc(Nc2cc(Cl)ccc2C(=O)O)cn1 | 2.84% (inactive)
O=C(CNCc1ccco1)Nc1cc(S(=O)(=O)N2CCOCC2)ccc1N1CCCC1 | -2.01% (inactive)

SMILES | reporter increase
Cc1cc(C)c2c(n1)nn1c(-n3ccnc3)cc(C)nc21 | 2.99% (inactive)
Cn1ncc(Br)c1C(=O)NCc1cccs1 | 20.9% (active)
COc1cc(C(=O)Nn2c(O)c(C3=c4ccccc4=NC3=O)sc2=S)ccc1O | -2.51% (inactive)
Cc1cc(C)cc(NC(=O)C2CCN(c3nc(C)cc(C)n3)CC2)c1 | -2.65% (inactive)
Cc1ccc(Cl)c(OCC(=O)NN2CCN(C)CC2)c1 | -4.89% (inactive)
Oc1ccc(-c2nnc(Nc3ccccc3)c3ccccc23)cc1 | -2.97% (inactive)
O=C(Nc1ccc(S(=O)(=O)Nc2nccs2)cc1)c1cccc(S(=O)(=O)N2CCOCC2)c1 | -2.58% (inactive)
S=C(NNC(=S)NC1CC2CCC1C2)NC1CC2C=CC1C2 (stereo not drawn) | -2.51% (inactive)
CCOC(=O)C1CCN(c2c(Nc3cc(C)cc(C)c3)c(=O)c2=O)CC1 | -2.25% (inactive)
O=C(Nc1nc2ccccc2s1)c1ccc2c(c1)OCO2 | -1.51% (inactive)
NNC(=O)c1ccc(COCC(F)(F)C(F)F)cc1 | 2.09% (inactive)
Cc1ccc(S(=O)(=O)/N=C(/Nc2ccccn2)c2ccc(Cl)cc2)cc1 | 11.1% (active)
CCCc1nc(-c2cc3cc(C)ccc3[nH]c2=O)no1 | -2.96% (inactive)
Cc1ccc(-c2nc(CS(=O)CC(=O)NC3CCCC3)c(C)o2)cc1 (stereo not drawn) | 2.35% (inactive)
Fc1ccccc1/C=N/n1c(-c2cccnc2)n[nH]c1=S | 0.63% (inactive)
C/C=C/c1ccc(OCCOc2ccc(C=O)cc2OC)c(OC)c1 | 0.41% (inactive)
Nc1c(C(=O)NCc2ccccc2)sc2nc3c(cc12)C(=O)CCC3 | 2.8% (inactive)
CN(C)S(=O)(=O)c1cccc(NC(=S)NCc2ccc3c(c2)OCO3)c1 | 3.85% (inactive)
Cc1ccc(/C=N/NC(=O)CSc2ccccn2)o1 | 3.47% (inactive)
N#C/C(=C\c1ccc(-c2cccc([N+](=O)[O-])c2)o1)C(=O)NCCN1CCOCC1 | 9.19% (active)
COc1ccc(-c2ccc(CNCCCN3CCOCC3)o2)cc1Cl | 8.92% (active)
CCOC(=O)c1nnn2c3ccccc3c(=O)n(C)c12 | -0.3% (inactive)
NC(=O)c1ccc(-c2csnn2)cc1 | -2.32% (inactive)
Cc1cc(C)nc(NC(=O)/C=C/c2ccc(Cl)cc2)n1 | -2.67% (inactive)
COc1ccc(-c2noc(CN(C)S(=O)(=O)c3ccc(C)cc3)n2)cc1 | -2.95% (inactive)

SMILES | reporter increase
Nc1nc(NC(=O)/C=C/c2ccc(F)cc2)nn1-c1ccccc1 | -3.61% (inactive)
CC(=O)Nc1nc(C)c(-c2csc(Nc3ccc(S(N)(=O)=O)cc3)n2)s1 | -1.97% (inactive)
O=C(NCCCNCc1ccccc1)c1ccc(/C=N/O)nc1 | 11.4% (active)
CCc1c(C)sc(NC(=O)/C=C/c2ccc3c(c2)OCO3)c1C(=O)OC | -2.27% (inactive)
CSc1nnnn1-c1c(C)cc(C)cc1C | -0.91% (inactive)
Cc1ccc(Nc2nnc(SCc3ccccc3)s2)cc1 | 0.21% (inactive)
O=C(CCN1c2ccccc2Sc2ccccc21)Nc1ccccc1 | 0.76% (inactive)
O=C1/C(=C/c2coc3ccc(O)cc3c2=O)SC(=S)N1c1ccccc1 | -0.03% (inactive)
COc1ccc(CC(=O)n2nc(-c3cccnc3)nc2N)cc1 | 9.39% (active)
N#CCc1ccc(OC(=O)c2cccnc2)cc1 | -2.7% (inactive)
Cn1nnnc1SCC(=O)N1CCN(Cc2ccccc2)CC1 | 1.62% (inactive)
O=C(O)C1CCN1C1CCCCC1 (stereo not drawn) | 8.91% (active)
O=C(Nc1ccccc1)c1cccnc1Nc1ccccc1 | -2.05% (inactive)
O=c1c2ccccc2nc(CSc2nnnn2-c2ccccc2)n1-c1ccccc1 | 5.88% (inactive)
O=C(CNC(=O)c1cc2c(s1)CCC2)Nc1ccccc1Br | 5.95% (inactive)
CN(CC(=O)Nc1cccc(F)c1)CC(=O)Nc1cccc([N+](=O)[O-])c1 | 3.36% (inactive)
COc1ccc(N2CCN(c3ccc([N+](=O)[O-])nc3)CC2)cc1 | 2.25% (inactive)
COc1ccc(CCNS(=O)(=O)c2ccc(C(=O)NCc3ccco3)cc2)cc1OC | -0.79% (inactive)
CCn1nc(C(=O)OCC(=O)N2c3ccccc3CC2C)c2ccccc2c1=O (stereo not drawn) | -0.36% (inactive)
OCCC1CN(Cc2cccc(O)c2)CCN1CCc1ccccc1 (stereo not drawn) | -3.15% (inactive)
O=C(Nc1ccc2nc3n(c(=O)c2c1)CCCCC3)c1ccccc1Cl | 0.41% (inactive)
Cc1cccc(C2C3=C(CCCC3=O)N=C3c4ccccc4C(=O)C32)c1 (stereo not drawn) | 2.45% (inactive)
CCn1c(SCC(=O)N/N=C/c2ccccc2OCC(=O)O)nnc1-c1ccc(C(C)(C)C)cc1 | 0.66% (inactive)
